Laboratory results reported in PubChem BioAssay AID504834 (National Center for Advancing Translational Sciences (NCATS), 2011).
Out of some 320,000 compounds screened, about 22,000 (6.9%) were called active. Where a call stands in place of a potency, no number is given. Inconclusive results (about 27%) are left out. The sample holds actives, similar compounds and a random draw of the others, so the mix is not that of the screen. Calls come from the whole dose curve; as a rule, active = well fitted inhibition curve with a large enough effect; inconclusive = small, poorly fitted or top-dose-only effect, or another doubt; inactive = no such curve, though single readings can be large or run the other way.

Experiment: Primary qHTS for delayed death inhibitors of the malarial parasite plastid, 96 hour incubation
Details: P. falciparum luciferase reporter growth; series mostly up to 28.7 µM
Procedure, shortened: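 Plates of compound plus infected erythrocytes (2% hematocrit, 0.05% parasitemia final) incubate 96 hours, 37 C, 5% CO2. Detection reagent added; reduced luminescence from the parasites' luciferase reporter flags inhibition.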
Potency is the fitted concentration of half-maximal effect.

Row | SMILES | Potency | activity change, negative = inhibition
1 | CCOC(=O)c1cn[nH]c1NC(=S)Nc1ccccc1 | inactive | 
2 | O=C(COc1ccc(S(=O)(=O)N2CCOCC2)cc1Cl)N1CCOCC1 | inactive | 
3 | C/C(=N\Nc1ccc(S(N)(=O)=O)cc1[N+](=O)[O-])c1cccs1 | inactive | 
4 | CN(CC(=O)NCCN1CCOCC1)S(=O)(=O)c1ccc(F)cc1 | inactive | 
5 | CCN(CC)CCC(c1cc(OC)c(OC)c(OC)c1)c1c(OC)cc(OC)c2c(-c3ccccc3)cc(=O)oc12 (stereo unspecified) | 2.94 µM (active) | 
6 | Cc1ccccc1-c1n[nH]c(=S)n1C |  | 19.3% [at 5.75 µM] (inactive)
7 | CC1(c2ccc(Cl)cc2Cl)NC(=O)N(CC(=O)Nc2cccnc2Cl)C1=O (stereo unspecified) | inactive | 
8 | COc1ccc(OCCCC(=O)OC(C)C(=O)Nc2ccccc2[N+](=O)[O-])cc1 (stereo unspecified) | inactive | 
9 | COc1ccccc1NS(=O)(=O)c1ccc(C)c(C(=O)NCC(c2ccco2)N(C)C)c1 (stereo unspecified) | inactive | 
10 | COc1ccc(-n2nc(C(=O)NCC(=O)N3CCC(C(N)=O)CC3)c3ccccc3c2=O)cc1OC | inactive | 
11 | CCOc1ccc(CN2CCC(n3nccc3NC(=O)C3CC3)CC2)cc1CO | inactive | 
12 | NS(=O)(=O)c1ccc(NC(=O)/C=C/c2ccccc2Cl)cc1 | 10.4 µM (active) | 
13 | CCN(C(=O)CSc1ncnc2c1cnn2-c1ccccc1)C1CCS(=O)(=O)C1 (stereo unspecified) | inactive | 
14 | CN1CCC(CN)(N2CCN(c3ccccc3)CC2)CC1 | 11.7 µM (active) | 
15 | O=C(NCCS(=O)(=O)N1CCN(c2ccc(F)cc2)CC1)c1ccc2c(c1)OCO2 | inactive | 
16 | Cc1csc(NC(=O)c2ccc(-c3ccc(Cl)cc3Cl)o2)n1 | 4.65 µM (active) | 
17 | Cc1cc(C)cc(NC(=O)N2CCCCCCC2)c1 | inactive | 
18 | Cc1ccc(C(=O)NCC(=O)OCc2nnc(-c3ccccc3)o2)cc1 | inactive | 
19 | Cc1nn(Cc2ccccc2Cl)c(Cl)c1C(=O)OC(C(=O)NC(N)=O)C(C)C (stereo unspecified) | 13.1 µM (active) | 
20 | COC(=O)c1ccc(COC(=O)CNC(=O)c2cccc(OC)c2)o1 | inactive | 
21 | Cc1nn(CCCC(=O)NCc2ccccc2Cl)c(=O)c2nccn12 | 1.04 µM (active) | 
22 | CN1CCN(C(=O)C2=C[C@H](c3ccc4c(c3)OCO4)C[C@H](OCc3ccc(CO)cc3)O2)CC1 | inactive | 
23 | COc1ccccc1OCCNC(=O)C(CCSC)NC(=O)COc1ccccc1 (stereo unspecified) | inactive | 
24 | N=c1c2c3c(sc2ncn1N)CCCC3 | inactive | 
25 | Cn1c(=O)[nH]c(=O)c2c1nc(CN(Cc1ccccc1)Cc1ccccc1)n2CCN1CCOCC1 | inactive | 
26 | O=C(Nc1ccccc1Cl)Nc1cccc2cccnc12 | inactive | 

Row | SMILES | Potency | activity change, negative = inhibition
27 | O=C(Nc1ccccc1C(=O)NCC1CCCO1)c1ccccc1F (stereo unspecified) | inactive | 
28 | CCOC(=O)c1c(NC(=O)CN2C(=O)NC3(CCC(C)CC3)C2=O)sc(C)c1CC (stereo unspecified) | inactive | 
29 | CCN(CC)C(=O)CC(c1ccc2c(c1)OCO2)c1c(OC)cc(OC)c2c(-c3ccccc3)cc(=O)oc12 (stereo unspecified) | 11.7 µM (active) | 
30 | Cc1cc(C)nc(SCC(=O)c2ccc(Cl)cc2)n1 | inactive | 
31 | CC(=O)N1c2ccc(S(=O)(=O)N3CCCC(C(=O)Nc4cccc(F)c4)C3)cc2CC1C (stereo unspecified) | 11.7 µM (active) | 
32 | O=C(N/C(=C\c1ccc(O)cc1)C(=O)N1CCCCC1)c1ccccc1 | inactive | 
33 | O=C(O)CSc1ccc(S(=O)(=O)N2CCCC2)cn1 | inactive | 
34 | Cc1ccc(NC(=O)CN2C(=O)NC(C)(c3ccc(Cl)cc3)C2=O)c(Br)c1 (stereo unspecified) | inactive | 
35 | O=C1NS(=O)(=O)c2ccccc21 | inactive | 
36 | COc1cccc(N2C(=O)CC(N3CCN(S(=O)(=O)c4ccccc4)CC3)C2=O)c1 (stereo unspecified) | inactive | 
37 | COc1ccc(S(=O)(=O)N2CCN(C(=O)c3cccs3)CC2)cc1OC | inactive | 
38 | CCOC(=O)c1ccccc1NS(=O)(=O)c1c(C)nc2sccn2c1=O | 14.7 µM (active) | 
39 | CCOc1cc(C(=S)N2CCOCC2)ccc1OS(=O)(=O)c1ccc(Br)cc1 | inactive | 
40 | C=CCNC(=O)c1ccccc1SCc1c(C)noc1C | inactive | 
41 | O=C(NCCCN1CCOCC1)c1ccc(N2CCCC2)c([N+](=O)[O-])c1 | inactive | 
42 | O=C1CCC(=O)N(O)CCCCCNC(=O)CCC(=O)N(O)CCCCCNC(=O)CCC(=O)N(O)CCCCCN1 | 10.4 µM (active) | 
43 | O=C(OCc1ccccc1)c1ccc(O)cc1 | inactive | 
44 | COC(=O)c1cc(OCC(=O)NC2CCCc3ccccc32)cc(C(=O)OC)c1 (stereo unspecified) | inactive | 
45 | O=C(Nc1cccn(Cc2ccccc2Cl)c1=O)NC1CCCCC1 | inactive | 
46 | CCOC(=O)CSc1nc2c(c(=O)n(C)c(=O)n2C)n1Cc1ccccc1F | inactive | 
47 | Cc1cc(C)c(C#N)c(SCC(=O)N(CC(C)C)C2CCS(=O)(=O)C2)n1 (stereo unspecified) | inactive | 
48 | CCOc1ccc(C(=O)NC2CCN(S(=O)(=O)CC)CC2)cc1 | 2.33 µM (active) | 
49 | Cc1onc(-c2ccc(Cl)cc2)c1-c1ccnn1S(=O)(=O)c1ccc(Cl)cc1 | 1.17 µM (active) | 
50 | Clc1c(OCCCn2ccnc2)ccc2ccccc12 | inactive | 
51 | Cc1cccc2c1cnn2C(=O)CCC(=O)NC1CCCCC1 | 13.1 µM (active) | 
52 | CCOC(=O)C(C)n1cnc2scc(-c3ccc(C)c(C)c3)c2c1=O (stereo unspecified) | inactive | 

Row | SMILES | Potency | activity change, negative = inhibition
53 | O=C1/C(=C/c2cccs2)SC(=S)N1C1CCS(=O)(=O)C1 (stereo unspecified) | inactive | 
54 | O=C(Cc1ccc(-c2ccccc2)cc1)NC(c1ccccc1)c1ccccc1 | inactive | 
55 | O=C(NC1CCCCC1)N1CCc2[nH]c3ccccc3c2C1 | 8.28 µM (active) | 
56 | O=S(=O)(NCCc1ccccn1)c1cc(Cl)cc(Cl)c1O | inactive | 
57 | Cc1ccccc1NC(=O)C1CCN(C(=O)NC2CCCCC2)CC1 | inactive | 
58 | O=C(NCc1ccccn1)c1c(O)c2c([nH]c1=O)CCCC2 | 7.38 µM (active) | 
59 | Cc1ccc(S(=O)(=O)NCC2CCC(C(=O)N3CCOCC3)CC2)cc1 (stereo unspecified) | inactive | 
60 | CCC(=O)c1cn(CCOc2ccccc2OC)c2ccccc12 | 13.1 µM (active) | 
61 | COC(=O)c1ccc([C@@H](O)[C@H](C)C(=O)CC(=O)OC(C)(C)C)cc1 | inactive | 
62 | Cc1[nH]c2ccccc2c1C(=O)CN1CCCC(C)C1 (stereo unspecified) | inactive | 
63 | CSc1ccccc1NC(=O)c1cnc2sc(C)cn2c1=O | inactive | 
64 | NS(=O)(=O)c1ccc(CCNc2nc(C(F)(F)F)nc3ccccc23)cc1 | inactive | 
65 | O=C(NC1CCN(Cc2ccccc2)CC1)c1cc(Br)c(Br)[nH]1 | 11.7 µM (active) | 
66 | O=C(NCC1CCCO1)c1cc2c(s1)CCCC2 (stereo unspecified) | inactive | 
67 | O=C(Oc1ccc(-c2nnco2)cc1)c1ccc(F)c(S(=O)(=O)N2CCOCC2)c1 | inactive | 
68 | CSc1ccccc1NC(=O)c1ccc2c(c1)CCN2S(C)(=O)=O | inactive | 
69 | CCOC(=O)C(=O)C1C(=O)Nc2ccccc21 (stereo unspecified) | inactive | 
70 | NC(=S)Nc1c(Cl)cccc1Cl | inactive | 
71 | CCN1C(=O)c2cccc3c(S(=O)(=O)Nc4ccccc4O)ccc1c23 | inactive | 
72 | O=S(=O)(c1cc(Cl)ccc1Cl)N1CCN(Cc2ccco2)CC1 | inactive | 
73 | CCCCn1c(N)c(N(CC(C)C)C(=O)CSc2ccc([N+](=O)[O-])cc2)c(=O)[nH]c1=O | inactive | 
74 | CCc1ccnc(NC(=O)Nc2ccc(OCc3ccccc3)cc2)c1 | inactive | 
75 | C=CCn1c(=NC(=O)c2cccs2)sc2cc(NC(C)=O)ccc21 | inactive | 
76 | O=C(c1ccc(Cl)s1)N(Cc1nnc(-c2ccccc2Cl)o1)C1CC1 | inactive | 
77 | COC(=O)c1ccccc1NC(=O)CSc1nnnn1C | inactive | 
78 | O=S(=O)(c1cnccc1N1CCN(/N=C/c2ccc(Br)cc2)CC1)N1CCCCC1 | inactive | 

Row | SMILES | Potency | activity change, negative = inhibition
79 | COc1ccc(CN2CC(C(=O)NC3CCCCC3)CC2=O)cc1 (stereo unspecified) | inactive | 
80 | CC(NC(=O)C1CCCN(S(=O)(=O)c2ccc(-n3cnnn3)cc2)C1)c1ccc(F)cc1 (stereo unspecified) | inactive | 
81 | CC(=O)Nc1ccc(/C=N/Nc2ccc(C(=O)c3c(C)cc4ccccn34)cc2[N+](=O)[O-])cc1 | inactive | 
82 | O=C(NCc1ccco1)C1CCCN1S(=O)(=O)c1ccccc1C(F)(F)F (stereo unspecified) | inactive | 
83 | O=C(NCc1ccccc1)C(c1ccco1)N(C(=O)c1csnn1)c1ccccc1F (stereo unspecified) | inactive | 
84 | OC(c1ccccc1)C(CN1CCOCC1)c1ccccc1 (stereo unspecified) | inactive | 
85 | O=C(NCc1ccccc1)C1=C[C@@H](c2ccc(C(F)(F)F)cc2)C[C@@H](OCc2ccc(CO)cc2)O1 | 4.65 µM (active) | 
86 | CN(CC(=O)NCCc1ccccn1)S(=O)(=O)c1ccc(Cl)cc1 | inactive | 
87 | Cc1ccc(CN2CCCC(C(=O)c3ccc4c(c3)OCO4)C2)cc1C (stereo unspecified) | inactive | 
88 | Cc1ccc(N2C(=O)NC(=O)C(CCc3ccncc3)(Cc3cccc(Cl)c3Cl)C2=O)cc1 (stereo unspecified) | 11.7 µM (active) | 
89 | CCCCN1C(=O)c2ccc(C(=O)Nc3ccc(S(=O)(=O)N(C)C)cc3)cc2C1=O | inactive | 
90 | Cc1sc2nc(CSCC(=O)NC3CCCCC3)[nH]c(=O)c2c1C | inactive | 
91 | Cc1ccc(C(=O)Nc2ccc3c(c2)OCO3)cc1S(=O)(=O)N1CCCCC1 | inactive | 
92 | O=C(NN1C(=O)C2C3C=CC(O3)C2C1=O)c1ccccc1 (stereo unspecified) | 11.7 µM (active) | 
93 | CCCCC/C=C/C1=CC(=O)C[C@H](c2ccc(Cl)cc2)C1 | inactive | 
94 | O=S(=O)(c1cccs1)N1CCN(CCOc2ccccc2)CC1 | inactive | 
95 | CCCCn1c(N)c(N2CCOCC2)c(=O)n(CC(=O)NCCc2ccccc2)c1=O | inactive | 
96 | CCN(CC)C(=O)C(=O)c1cn(CC(=O)NCc2ccc3c(c2)OCO3)c2ccccc12 | inactive | 
97 | Cc1cc(NC(=O)COc2ccccc2C#N)no1 | inactive | 
98 | CC1CCN(C(=O)c2cc3nc(C4CC4)cc(C(F)(F)F)n3n2)CC1 | inactive | 
99 | CCOC(=O)N1CCN(CCC(=O)Nc2ccccc2)CC1 | inactive | 
100 | COC(=O)c1ccc(S(=O)(=O)NCc2ccccc2)n1C | inactive | 
101 | COc1ccc(C2NC(=O)c3ccccc3N2)cc1 (stereo unspecified) | inactive | 
